Tested on: AXL
Settings: concentration: 1 μM, replicates: in singlicate; n = 1
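Also: KINOMEscan kinase panel screen.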

Structure (SMILES)	%Inh [%]
Cc1c2ccc(N(C)c3ccnc(Nc4cccc(S(N)(=O)=O)c4)n3)cc2nn1Cc1ccccc1.Cl.Cl [GW787226]	73
Fc1ccc(-c2ncn(CCCN3CCOCC3)c2-c2cccnc2)cc1 [SB-211743]	0
COc1ccc(Nc2ncc(C#N)c(Nc3ccccc3C(N)=O)n2)cc1N1CCN(C)CC1.Cl [GSK1558669]	98.9
O=c1cc(N2CCOCC2)nc2n(Cc3cccc4ccccc34)ccn12 [GSK2333389]	0
CCc1nc(-c2cccc(C)c2)c(-c2ccnc(NCc3ccccc3)c2)s1	0
O=C(NCCNc1ccnc(Nc2ccc(F)cc2)n1)c1cc2ccccc2s1 [GSK1379874]	10
O=C(NCCNc1ccnc(Nc2ccc(F)cc2)n1)Nc1ccccc1F [GSK1379880]	0
CN(C(=O)c1ccc(-c2cc(-c3c[nH]nc3-c3ccccn3)ccn2)cc1)C1CCOCC1 [GW810083]	48
O=C(Nc1n[nH]c2cc(-c3cccc(F)c3)ccc12)C1CC1 [SB-735464]	27
Cc1nnc(-c2ccc(C)c(-c3ccc(C(=O)Nc4ccc(NS(C)(=O)=O)cc4)cc3)c2)o1 [GW702865]	1
COc1ccc(S(=O)(=O)NC2CCN(c3cc(C)nc(Nc4cccc(C#N)c4)n3)CC2)cc1.O=C(O)C(F)(F)F [GSK1653539]	0
O=C(NOCC1CC1)c1ccc(F)c(F)c1Nc1ccc(I)cc1Cl	2
COc1cc2c(cc1OC[C@@H](O)CO)ncc1c3ccc(C#N)cc3[nH]c21	17
NS(=O)(=O)CCc1cccc(Nc2nccc(-c3c(-c4cccc(NC(=O)c5c(F)cccc5F)c4)nn4ccccc34)n2)c1 [GSK336735]	90.5
COc1ccc(CNC(=O)NC2CCN(c3ccnc(Nc4ccc(OC)cc4)n3)C2)cc1 (stereo not drawn) [GSK1379727]	7
c1ccc(-c2cc(-c3c[nH]nc3-c3ccccn3)ccn2)cc1 [GW576604]	0
Cn1cc(-c2ccc3c(c2)CCN3C(=O)Cc2ccccc2Cl)c2c(N)ncnc21 [GSK2608885]	94

Structure (SMILES)	%Inh [%]
Cc1nnc(-c2ccc3ncc(-c4ccc(S(C)=O)cc4)n3c2)o1 (stereo not drawn)	11
Cc1ccc(NC(=O)c2ccnc(N3CCN(C)CC3)c2)cc1-c1ccc(C(=O)NCC2CC2)cc1 [GW775604]	0
CN(C1=C(c2ccccc2)C(=O)NC1=O)c1ccccc1 [SB-334860]	0
Cc1ccc(C(=O)NCC(N)=O)cc1-n1c(C)cc(OCc2ccc(F)cc2F)c(Br)c1=O	11
NCC(NC(=O)c1cc(-c2cn[nH]c2)c(-c2ccnc3[nH]ccc23)s1)c1ccccc1.O=C(O)C(F)(F)F.O=C(O)C(F)(F)F (stereo not drawn) [GSK1325775]	45
CNc1ncnc2[nH]ncc12 [SKF-18355]	0
CCCCCc1nc2c(N)ncnc2n1CCCCC [SKF-97255]	0
C[C@@H](Oc1cc(-n2cnc3ccc(NC(=O)NC(C)(C)C)cc32)sc1C(N)=O)c1ccccc1Cl [GSK346294]	0
Cl.Oc1cccc(Nc2ccnc3cc(-c4ccncc4)ccc23)c1 [GW494601]	21
O=C1NC(=O)C(N2CCc3ccccc32)=C1c1cccc(Cl)c1 [SB-408010]	0
Cc1cn2c(=O)cc(N3CCOCC3)nc2n1Cc1cccc(Cl)c1Cl [GSK2334006]	0
N#Cc1c(N2CCOCC2)sc(-c2ccn[nH]2)c1-c1ccc(Cl)cc1	0
CC(=O)Nc1ccc(COc2ccc(Nc3ccnc4cc(-c5ccccn5)ccc34)cc2)cc1.Cl [GW440148]	1
O=c1cc(N2CCOCC2)nc2n(Cc3cccc(C(F)(F)F)c3)ccn12 [GSK2297543]	18
Fc1ccc(-c2nn3c(OCC(F)(F)F)cccc3c2-c2ccncc2)cc1 [GW514784]	0
Cc1cccc(-c2nc(Nc3ccc4ncsc4c3)c3ccccc3n2)n1 [GW867588]	0

Tested on: T1, BIKE
T1 construct: gene BMP2K
Settings: concentration: 1 μM, replicates: in singlicate; n = 1

Structure (SMILES)	%Inh [%]
Cc1c2ccc(N(C)c3ccnc(Nc4cccc(S(N)(=O)=O)c4)n3)cc2nn1Cc1ccccc1.Cl.Cl [GW787226]	0
Fc1ccc(-c2ncn(CCCN3CCOCC3)c2-c2cccnc2)cc1 [SB-211743]	0
COc1ccc(Nc2ncc(C#N)c(Nc3ccccc3C(N)=O)n2)cc1N1CCN(C)CC1.Cl [GSK1558669]	100
O=c1cc(N2CCOCC2)nc2n(Cc3cccc4ccccc34)ccn12 [GSK2333389]	16
CCc1nc(-c2cccc(C)c2)c(-c2ccnc(NCc3ccccc3)c2)s1	0
O=C(NCCNc1ccnc(Nc2ccc(F)cc2)n1)c1cc2ccccc2s1 [GSK1379874]	0
O=C(NCCNc1ccnc(Nc2ccc(F)cc2)n1)Nc1ccccc1F [GSK1379880]	0
CN(C(=O)c1ccc(-c2cc(-c3c[nH]nc3-c3ccccn3)ccn2)cc1)C1CCOCC1 [GW810083]	20
O=C(Nc1n[nH]c2cc(-c3cccc(F)c3)ccc12)C1CC1 [SB-735464]	21
Cc1nnc(-c2ccc(C)c(-c3ccc(C(=O)Nc4ccc(NS(C)(=O)=O)cc4)cc3)c2)o1 [GW702865]	7
COc1ccc(S(=O)(=O)NC2CCN(c3cc(C)nc(Nc4cccc(C#N)c4)n3)CC2)cc1.O=C(O)C(F)(F)F [GSK1653539]	5
O=C(NOCC1CC1)c1ccc(F)c(F)c1Nc1ccc(I)cc1Cl	43
COc1cc2c(cc1OC[C@@H](O)CO)ncc1c3ccc(C#N)cc3[nH]c21	96.2
NS(=O)(=O)CCc1cccc(Nc2nccc(-c3c(-c4cccc(NC(=O)c5c(F)cccc5F)c4)nn4ccccc34)n2)c1 [GSK336735]	27
COc1ccc(CNC(=O)NC2CCN(c3ccnc(Nc4ccc(OC)cc4)n3)C2)cc1 (stereo not drawn) [GSK1379727]	11
c1ccc(-c2cc(-c3c[nH]nc3-c3ccccn3)ccn2)cc1 [GW576604]	23
Cn1cc(-c2ccc3c(c2)CCN3C(=O)Cc2ccccc2Cl)c2c(N)ncnc21 [GSK2608885]	23

Structure (SMILES)	%Inh [%]
Cc1nnc(-c2ccc3ncc(-c4ccc(S(C)=O)cc4)n3c2)o1 (stereo not drawn)	0
Cc1ccc(NC(=O)c2ccnc(N3CCN(C)CC3)c2)cc1-c1ccc(C(=O)NCC2CC2)cc1 [GW775604]	0
CN(C1=C(c2ccccc2)C(=O)NC1=O)c1ccccc1 [SB-334860]	0
Cc1ccc(C(=O)NCC(N)=O)cc1-n1c(C)cc(OCc2ccc(F)cc2F)c(Br)c1=O	7
NCC(NC(=O)c1cc(-c2cn[nH]c2)c(-c2ccnc3[nH]ccc23)s1)c1ccccc1.O=C(O)C(F)(F)F.O=C(O)C(F)(F)F (stereo not drawn) [GSK1325775]	99.7
CNc1ncnc2[nH]ncc12 [SKF-18355]	0
CCCCCc1nc2c(N)ncnc2n1CCCCC [SKF-97255]	0
C[C@@H](Oc1cc(-n2cnc3ccc(NC(=O)NC(C)(C)C)cc32)sc1C(N)=O)c1ccccc1Cl [GSK346294]	32
Cl.Oc1cccc(Nc2ccnc3cc(-c4ccncc4)ccc23)c1 [GW494601]	7
O=C1NC(=O)C(N2CCc3ccccc32)=C1c1cccc(Cl)c1 [SB-408010]	37
Cc1cn2c(=O)cc(N3CCOCC3)nc2n1Cc1cccc(Cl)c1Cl [GSK2334006]	27
N#Cc1c(N2CCOCC2)sc(-c2ccn[nH]2)c1-c1ccc(Cl)cc1	0
CC(=O)Nc1ccc(COc2ccc(Nc3ccnc4cc(-c5ccccn5)ccc34)cc2)cc1.Cl [GW440148]	8
O=c1cc(N2CCOCC2)nc2n(Cc3cccc(C(F)(F)F)c3)ccn12 [GSK2297543]	18
Fc1ccc(-c2nn3c(OCC(F)(F)F)cccc3c2-c2ccncc2)cc1 [GW514784]	11
Cc1cccc(-c2nc(Nc3ccc4ncsc4c3)c3ccccc3n2)n1 [GW867588]	0
